In PubChem BioAssay (NCI):
The panel holds about 83,000 compounds, 20% with a hit somewhere; the sample as a whole holds those more often.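 The test compound was applied at a single concentration to cells in 96-well plates for 48 hours, and percent growth was recorded.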 Unmarked numbers belong to inactive results. Activity calls are given as the source filed them. The calls were made as follows: active = growth percent below 10; inactive = the rest.

Columns and labels:
Test in all cases: NCI-60 one-dose screen, 48 h (100 = growth as untreated, 0 = no growth, -100 = all killed)
Conditions in all cases: 10 µM unless noted
NCI-H23 lung = system: NCI-H23 lung
NCI-H226 lung = system: NCI-H226 lung
NCI-H322M lung = system: NCI-H322M lung
HOP-62 NSCLC = system: HOP-62 NSCLC
NCI-H460 lung = system: NCI-H460 lung
HOP-92 NSCLC = system: HOP-92 NSCLC
NCI-H522 lung = system: NCI-H522 lung
A549/ATCC NSCLC = system: A549/ATCC NSCLC
786-0 renal = system: 786-0 renal
COLO 205 colon = system: COLO 205 colon

Row | SMILES | growth (NCI-H23 lung) | growth (NCI-H226 lung) | growth (NCI-H322M lung) | growth (HOP-62 NSCLC) | growth (NCI-H460 lung) | growth (HOP-92 NSCLC) | growth (NCI-H522 lung) | growth (A549/ATCC NSCLC) | growth (786-0 renal) | growth (COLO 205 colon)
1 | O=C(O)C1[S][Sb]([CH](C(=O)O)[CH](C(=O)O)[Sb]2[S]C(C(=O)O)C(C(=O)O)[S]2)[S]C1C(=O)O (stereo not given) | 104% | 105% | 95.8% | 123% | 84.6% | 91.6% | 42.4% | 89.2% | 93.7% | 114%
2 | Cc1nc([C@H]2CC[C@H]3[C@@H]4CCC5=CC(=O)CC[C@]5(C)[C@H]4CC[C@]23C)cs1 | 49.9% | 76.9% | 116% | 104% | 41.5% | 85% | 22% | 63.3% | 62.7% | 97.5%
3 | NS(=O)(=O)c1ccc(N2N=C(c3ccc(Br)cc3)CC2c2cn(-c3ccccc3)nc2-c2ccc(Cl)cc2)cc1 (stereo not given) | 88.3% | 103% | 92.5% | 98.2% | 81.6% | 157% | 89.9% | 76.8% | 97.9% | 86.3%
4 | Cc1ccc(-c2nc3ccccc3c(=O)n2/N=C/c2cccc3ccccc23)cc1 | 77.6% | 79.2% | 54.7% | 83.1% | 69.1% | 74.2% | 53.4% | 80.1% | 87.3% | 73.8%
5 | CCN(CC)CCCNc1cccc2c(C)cc(OC)nc12 | 90.5% | 91% | 93.6% | 98.8% | 100% | 58.4% | 87.5% | 94.8% | 94.6% | 87.4%
6 | CSCCC1NC(=O)C(C(C)=Nc2ccccc2)=C1O (stereo not given) | 105% | 112% | 102% | 107% | 114% | 108% | 116% | 101% | 98.9% | 105%
7 | NC(N)=N/N=C/c1ccccc1 | 102% | 97.8% | 91.2% | 101% | 103% | 95.8% | 85.6% | 97.4% | 103% | 99.9%
8 | CC1=NC(c2ccc(Cl)cc2)C2=C(N1)/C(=C/c1ccc(Cl)cc1)CCC2 (stereo not given) | 81.8% | 113% | 94.5% | 106% | 99.4% | 86.4% | 98.6% | 89% | 92.7% | 99%
9 | Cc1ccc(/C=C/C(=N/N=C(N)N)c2ccccc2)cc1 | 31.3% | 59.5% | 41.1% | 25.8% | 8.15% (active) | 13.9% | 9.07% (active) | 18.7% | 32.8% | -16.4% (active)
10 | COc1cccc2nc(Nc3cccc(NC(=O)c4cc(N5CCOCC5)cc(C(F)(F)F)c4)c3)ccc12 | 78.4% | 47.8% | 68.6% | 78.6% | 49.2% | 47.9% | 81.3% | 37.3% | 65.8% | 62.5%
11 | COc1ccc2[nH]c(O)c(/C=c3/ccc4c(c3)N=C(c3ccc(F)cc3)N=4)c2c1 | 71.7% | 85.4% | 49.4% | 34.2% | 36.9% | 4.86% (active) | 81% | 37.6% | -30.1% (active) | 72.9%
12 | COc1cc(C)c2c(=O)c3c(oc2c1)C(=O)c1c(O)c(OC)cc(O)c1C3=O | -2.42% (active) | 30.7% | 14.2% | 25.7% | 1.04% (active) | -32% (active) | -48.3% (active) | 7.31% (active) | 20% | 109%
13 | COc1cc2cc(C(=O)Nc3ccccc3)c(N)nc2cc1OC | 77.6% | 65.2% | 44.1% | 47.7% | -40.2% (active) | -11.4% (active) | -65.3% (active) | 15.3% | 21.2% | -93.3% (active)
14 | CC(C)N1CCN(c2ccncc2S(=O)(=O)N2CCN(C)CC2)CC1 | 96.8% | 89.7% | 123% | 106% | 102% | 108% | 92.7% | 101% | 98.6% | 105%
15 | COc1ccc(/C(=C\c2cc(OC)c(OC)c(OC)c2)C(=O)Nc2nc3ccc(Cl)cc3s2)cc1 | 94.4% | 83.2% | 82.5% | 94.9% | 117% | 86.8% | 74.9% | 81% | 91.3% | 108%
16 | C=C(CN1CC=CCC1)[C@@H]1CC[C@]2(C(=O)OC)CC[C@]3(C)[C@H](CC[C@@H]4[C@@]5(C)CC[C@H](OC(C)=O)C(C)(C)[C@@H]5CC[C@]43C)[C@@H]12 | 95.5% | 95.1% | 104% | 106% | 97.8% | 71.2% | 84% | 100% | 109% | 77.6%
17 | OC(c1cc(-c2ccc(C(F)(F)F)cc2)nc(-c2ccc(C(F)(F)F)cc2)c1)C1CCCCN1 (stereo not given) | -60.2% (active) | -71.2% (active) | -79.5% (active) | -86.9% (active) | -67.7% (active) | -81.9% (active) | -78.7% (active) | -84.4% (active) | -75.4% (active) | -79.6% (active)
18 | CN(C)c1ccc(/C=C(\C#N)c2nc3ccccc3n2C)cc1 | 58.9% | 77.8% | 46.5% | 89.7% | 13.8% | 86.4% | 3.96% (active) | 31% | 47.4% | 19.4%
19 | COS(=O)(=O)CCN(CCOS(C)(=O)=O)S(C)(=O)=O | 105% | 100% | 108% | 109% | 101% | 89.1% | 78.2% | 90.1% | 97.9% | 117%
20 | CN(C)c1ccc(C(c2ccccc2)c2ccc(N(C)C)cc2)cc1 | 79.1% | 95.2% | 128% | 104% | 99% | 63.4% | 88.3% | 91.8% | 97.5% | 111%
21 | CCOc1cccc(/C=N/NC(=O)Cc2ccc(Nc3ccnc(C(F)(F)F)c3)cc2)c1O | 39% | -1.59% (active) | 36.8% | 7.88% (active) | 0.302% (active) | 46.7% | 13.4% | 47.3% | 29% | 4.75% (active)
22 | CCC(=O)NC(O)C(Cl)(Cl)C(C)Cl (stereo not given) | 96.3% | 95.7% | 99.6% | 102% | 109% | 88.1% | 102% | 97.5% | 101% | 114%
23 | COc1cc(/C=C/c2ccc3c(Br)cc(Br)c(O)c3n2)ccc1O | 36.9% | 67.7% | 40.5% | 33% | 3.91% (active) | 16.6% | -38.2% (active) | 14.2% | 32.6% | 58%
24 | Cc1ccc(NC(=O)c2[nH]c(SCCN(C)C)nc2-c2ccc(F)cc2)cc1C#Cc1cnc2cccnn12 | 66.7% | 55.9% | 48.1% | -8.9% (active) | -69.4% (active) | 80.4% | 1.49% (active) | 5.21% (active) | -67.1% (active) | 81.1%
25 | CCN(CC)CCCC(C)Nc1cnc(C(=O)Nc2ccc(Cl)c3cccnc23)cn1 (stereo not given) | 80.4% | 39.1% | 35.3% | 43% | 3.47% (active) | 38.8% | 4.41% (active) | 23.4% | -44.2% (active) | -66.7% (active)
26 | COc1cccc(Cn2c(-c3nonc3NC(C)=O)nc3ccccc32)c1 | 39.8% | 60.9% | 33.7% | 38.9% | 20.7% | 29.6% | -20.6% (active) | 41.4% | 45.8% | 23.8%
27 | CCCCCCCCCCCCCCCCS(=O)(=O)Nc1cc(C(=O)NN)cc(C(=O)NN)c1 | 99.1% | 73.1% | 56.9% | 76.1% | 95.6% | 92.2% | 78.4% | 91.8% | 96.2% | 83.2%
